Experimental data reported in the supplement of paper PMC7595190.
Values without a mark were called inactive.

System: MV4-11
Experiment: CellTox Green cytotoxicity fluorescence relative to DMSO vehicle (fold of vehicle RFU); higher = more cell death (loss of membrane integrity), active = 2 or more
Procedure: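 Paediatric AML cell lines (MV4-11, CMK, Kasumi-1; 4x10^4 cells/well, 96-well) treated with single compounds from the Selleckchem apoptosis library at 0.01, 0.1 and 1 µM. Cytotoxicity was read with CellTox Green (RFU, Ex 485/Em 520) at 24, 48 and 72 h and normalised to the 0.1% DMSO vehicle. Normalised RFU >= 2 was taken as a successful, cell-killing treatment.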

| Structure (SMILES) | CellTox Green cytotoxicity fluorescence (0.01 µM, 24 h) | CellTox Green cytotoxicity fluorescence (0.01 µM, 48 h) | CellTox Green cytotoxicity fluorescence (0.01 µM, 72 h) | CellTox Green cytotoxicity fluorescence (0.1 µM, 24 h) | CellTox Green cytotoxicity fluorescence (0.1 µM, 48 h) | CellTox Green cytotoxicity fluorescence (0.1 µM, 72 h) | CellTox Green cytotoxicity fluorescence (1 µM, 24 h) | CellTox Green cytotoxicity fluorescence (1 µM, 48 h) | CellTox Green cytotoxicity fluorescence (1 µM, 72 h) |
| --- | --- | --- | --- | --- | --- | --- | --- | --- | --- |
| C=CC(=O)N1CCC(Oc2cc3c(Nc4ccc(Cl)c(Cl)c4F)ncnc3cc2OC)CC1 [Poziotinib] | 0.975 | 0.986 | 0.988 | 1.02 | 1.02 | 1.03 | 1.01 | 1.03 | 1.09 |
| CN[C@@H](C)C(=O)N[C@H](C(=O)N1CCC[C@H]1c1nc(C(=O)c2ccc(F)cc2)cs1)C1CCCCC1 | 0.99 | 0.973 | 0.977 | 0.975 | 0.99 | 1 | 0.969 | 1.02 | 1.03 |
| CC(=O)N1c2ccc(-c3ccc(C(=O)O)cc3)cc2[C@H](Nc2ccc(Cl)cc2)C[C@@H]1C | 0.931 | 0.997 | 1.17 | 0.975 | 1.43 | 2.03 (active) | 1.09 | 1.87 | 2.28 (active) |
| O=C1NC(=NCc2cccs2)S/C1=C\c1ccc2ncccc2c1 | 0.976 | 0.968 | 0.981 | 0.997 | 0.979 | 0.955 | 1.05 | 1.12 | 1.15 |
